Compounds with a hit are over-represented: about 6.5% of the library has one in this group of screens.
IL1B secr inh: qHTS for Inhibitors of Inflammasome Signaling: IL-1-beta AlphaLISA Primary Screen; 4.7% of 360,000 active; THP-1 LPS/ATP IL-1B secretion, AlphaLISA, 16 h; stronger effect = lower value; activity change, % at 57.5 µM; in the data active = activity change below about -50%; inconclusive = mostly about -30% to -49%; also: % is scaled to controls: 0 for no effect and ±100 for the full control effect
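THP-1 cells pretreated 1 hr with compounds (up to 57.5 uM final), then stimulated with LPS (250 ng/mL final) plus ATP (1.25 mM final); secreted IL-1B measured by AlphaLISA after 16 hr, decreased signal indicating inhibition.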
Giardia killer: Small Molecules that selectively kill Giardia lamblia: qHTS | activity change, % at 7.66 µM, hits read low | 0.15% of 340,000 active | AID 540267, 2011 | Giardia lamblia trophozoite viability; in the data active = activity change below about -80%; inconclusive = between about -30% and that limit;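 also: parasites exposed to compound for two days anaerobically before the ATP read; % is scaled to controls: 0 for no effect and ±100 for the full control effect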
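Luminescent ATP signal served as the viability read-out, measured 15-30 min after adding ATP detection reagent to trophozoites that had been incubated with compounds for 48 hrs at 37 deg C anaerobically at 100 cells/well.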
HepG2 tox: qHTS for Inhibitors of TGF-b: Cytotox Counterscreen; HepG2 CAGA-GFP viability, ATP luminescence, 18 h; Potency, µM (top dose mostly 46.1 µM), for inactives: at the top dose activity change, negative = cytotoxicity, most hits filed as cytotoxic; 0.76% of 410,000 active; also: potency is read from the fitted curve at half-maximal effect
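CellTiter-Glo luminescence gave cytotoxicity after 18 hours at 37 degrees C. The cells were HepG2 CAGA-GFP in 1% FBS DMEM, stimulated with 500 pg/mL TGF-beta after compound addition. %Activity was normalised to no-cell wells (complete cell-killing) and DMSO (no toxicity), and curves were fitted and classified.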
TGFb inhibitor: qHTS for Inhibitors of TGF-b | Potency, µM (titrated, usually from 46.1 µM), without a hit: at the top dose activity, negative = inhibition, most hits filed as inhibitors | 1.2% of 410,000 active | HepG2 CAGA-GFP TGF-b/SMAD3 reporter, GFP fluorescence, 18 h; TGF-beta stimulated, 500 pg/mL final; also: potency is read from the fitted curve at half-maximal effect; % is scaled to controls: 0 for no effect and ±100 for the full control effect; nearly all actives have a fitted effect of over 65% in size
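Using HEPG2 CAGA-GFP reporter cells at 1000 cells/well, we pinned test compounds, stimulated with recombinant TGF-beta (500 pg/mL final) and measured total well GFP after 18 h.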
HT1080 IDH1KD tx: qHTS for induction of synthetic lethality in tumor cells producing 2HG: qHTS for the HT-1080-IDH1KD cell line. Potency, µM (highest dose often 46.1 µM), for the others: top-dose activity, negative = toxicity, hits mostly cytotoxic. 2% of 360,000 active. AID 686971, 2013. HT-1080 IDH1 knockdown viability, ATP luminescence, 48 h;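 also: potency is read from the fitted curve at half-maximal effect; 0% = DMSO wells and -100% = cell-free medium wells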
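IDH1KD HT-1080 cells, 750/well, RPMI + 5% FBS; compound pinned after 2 h settling; 48 h, 37 °C; CellTiter-Glo luminescence; % activity normalised to DMSO and no-cell wells; curves fitted, classed by r2 and efficacy.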
HT1080-NT tox: qHTS for induction of synthetic lethality in tumor cells producing 2HG: qHTS for the HT-1080-NT fibrosarcoma cell line; HT-1080-NT fibrosarcoma viability, CellTiter-Glo ATP luminescence, 48 h; Potency, µM (series often up to 46.1 µM), for inactives: top-dose activity, negative = less viability, most hits filed as cytotoxic; 1.6% of 360,000 active; AID 686970, 2013;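 also: NT is the 2HG producing partner of a matched IDH1 knockdown line; potency is read from the fitted curve at half-maximal effect; 0% = DMSO-treated cells and -100% = media-only wells without cells; nearly all actives have a fitted effect of over 55% in size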
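HT-1080-NT fibrosarcoma cells (2HG-overproducing), 750 cells/well in RPMI with 5% FBS, dosed after 2 h and incubated 48 h at 37C. CellTiter-Glo luminescence normalized to DMSO and no-cell wells; concentration-response curves fitted and classed.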
An asterisk follows results filed as active; ? = inconclusive; nt = no result shown; [ ] = remark or other dose. Unless noted, calls follow the shape of the dose curve; as a rule, active = well fitted curve in the direction sought with a large enough effect; inconclusive = small, poorly fitted or top-dose-only effect, or another doubt; inactive = no such curve, though single readings can be large; an effect the other way counts as inactive or inconclusive.

SMILES	IL1B secr inh	Giardia killer	HepG2 tox	TGFb inhibitor	HT1080 IDH1KD tx	HT1080-NT tox
Cc1cc(C)c(C)c(S(=O)(=O)N2CCN(C(=O)CCC(=O)N3CCOCC3)CC2)c1C	7	4	-15%	-3%	5%	-3%
O=S1(=O)c2ccc(Br)cc2OC(COCc2ccccc2)CN1Cc1ccccc1 (stereo not drawn)	-2	20	-3%	-19%	12%	2%
CCN(C[C@H]1N[C@@](C)(C(=O)OC)[C@H]2C(=O)N(C)C(=O)[C@@H]12)C(=O)c1ccc(C)cc1	1	3	-2%	?	13%	11%
CCOc1cc(Br)c(C(=O)O)cc1OCC	-5	16	-7%	-6%	5%	4%
CC(C)[n+]1ccn(C2=C([O-])c3ccccc3C(=O)/C2=N\S(=O)(=O)c2ccccc2)c1	nt	-8	-128%	20µM*	23µM*	23µM*
COc1ccc(C(=O)C2CCCN(Cc3cccn3-c3ccc(Cl)cn3)C2)c(OC)c1 (stereo not drawn)	nt	41	-16%	?	18µM*	16µM*
COC(=O)c1ccccc1NC(=O)Cn1c(SC)c(F)cnc1=O	6	-23	-28%	2%	4%	11%
CN(C)CCN=Cc1c(O)n(Cc2ccc3c(c2)OCO3)c(=O)c2ccccc12	-53*	39	14%	22%	-7%	-11%
CSc1ccc2c(c1)N(CCC1CCCCN1C)c1ccccc1S2 (stereo not drawn)	-20	4	-91%	?	?	18µM*
Cc1cccc(C)c1Nc1sc(C(=O)c2ccccc2)c(N)c1C(=O)Nc1ccc(F)cc1	nt	nt	-57%	11µM*	nt	nt
O=C(Cc1ccccc1)N/N=C/c1cccs1	2	-14	-18%	-12%	6%	4%
CC(C)CNC(=S)NNC(=O)c1csc2c1CCCC2	?	-2	-31%	?	?	8.9µM*
COc1cc(OC)cc(C(=O)N2CCN(C3CCN(Cc4ccccc4)CC3)CC2)c1	5	15	-2%	0%	2%	-3%
O=C1c2cccc3cccc(c23)C(=O)N1CCN1CCN(CC(O)COCc2ccc(Cl)cc2)CC1 (stereo not drawn)	?	7	13µM*	14µM*	?	21µM*
Cc1noc(C)c1CSCC(=O)Nc1ccccc1N1CCCC1	33	-1	-2%	7%	3%	3%
CCCCn1c(SCc2nc3ccccc3s2)nc2cc(S(N)(=O)=O)ccc21	?	5	-28%	?	?	?
Cc1ccnn1CC(=O)N/N=C/c1cccs1	4	3	-13%	1%	18%	25%
COc1ccc(-c2csc(NC(=O)C3CSC4(C)CCC(=O)N34)n2)c(OC)c1 (stereo not drawn)	-71*	-3	-6%	1%	-18%	-6%
O=C(C[C@@H]1C=C[C@H](NC(=O)Cc2ccccn2)[C@@H](CO)O1)NCCc1ccccc1	-98*	nt	nt	nt	18%	20%
O=c1[nH]nc(-c2ccc([N+](=O)[O-])o2)c(=O)[nH]1	13	-28	5%	9%	-6%	4%
CCn1nc(C)c(/C=N/NC(=S)Nc2ccc(Cl)cc2Cl)c1C	14	-3	-15%	?	?	-23%
CN1CCN(c2ncnc3c2ncn3[C@H]2CN(Cc3ccc(F)cc3)C[C@@H](CO)O2)CC1	21	nt	6%	32%	0%	5%
O=C(CN1CCC(C(O)(c2ccccc2)c2ccccc2)CC1)Nc1ccccc1	-55*	17	-51%	-3%	?	?
O=C(/C=C/c1ccco1)Nc1ccccn1	59	-21	-52%	-10%	?	?
Cc1cccc(C(=O)Nc2ccc(C(=O)N/N=C/c3ccc4c(c3)OCO4)cc2)c1	9	-2	-36%	-13%	-25%	?
SMILES	IL1B secr inh	Giardia killer	HepG2 tox	TGFb inhibitor	HT1080 IDH1KD tx	HT1080-NT tox
Cc1cc2c(c(C)c1Br)C(c1ccc3c(c1)OCO3)CC(=O)O2 (stereo not drawn)	42	27	-89%	20µM*	-3%	-1%
Cc1sc2ncnc(NCC(c3ccco3)N(C)C)c2c1C (stereo not drawn)	17	3	-1%	-1%	7%	5%
Cc1ccc(C(=O)Nc2ncc(Cc3ccc(SC(F)F)cc3)s2)cc1	0	2	1%	?	2.6µM*	1.8µM*
CCc1ccc(Nc2ncccc2C#N)cc1	-59*	2	-29%	0%	-3%	-8%
NC(=O)[C@@H]1CCCNc2c(F)cc([N+](=O)[O-])cc2C(=O)N[C@@H](CO)C(=O)N[C@@H](Cc2ccc(O)cc2)C(=O)N1	31	16	-4%	-16%	0%	0%
COc1ccccc1N=Nc1ccc(O)c2ncccc12	20	-20	-10%	?	?	?
CCOC(=O)c1ccc2nc(NC(=O)c3ccco3)sc2c1	-4	?	-54%	0%	?	-23%
CCn1c(SCC(=O)Nc2cc(C(C)(C)C)nn2-c2ccccc2)nnc1-c1cccs1	-83*	-23	-24%	-17%	-8%	-4%
Nc1nnc(CCS(=O)(=O)c2cc(Cl)ccc2Cl)s1	14	8	9%	0%	9%	15%
CCc1ccc(OCCn2c(C3CC(=O)N(Cc4ccc(F)cc4)C3)nc3ccccc32)cc1 (stereo not drawn)	nt	nt	-111%	?	nt	nt
CCNc1ccc(Br)cc(C(=O)/C=C/c2ccccc2Cl)c1=O	-104*	-2	-61%	37%	13µM*	?
O=C(C[C@H]1C[C@H](C(=O)N2CCOCC2)[C@@]2(CCC3CCCC3)c3[nH]c4cc(-c5ccco5)ccc4c3CCN2C1=O)NCCCn1ccnc1	?	17	-85%	?	16µM*	?
COc1ccccc1-c1ccc2c(c1)C(C)(Cc1cc(Cl)ccc1C(F)(F)F)C(=O)N2 (stereo not drawn)	-18	nt	-102%	18µM*	?	?
Cc1cccc(NC(=O)CC2C(=O)NCCN2C(=S)Nc2ccccc2)c1 (stereo not drawn)	-61*	-4	-12%	-3%	-6%	-1%

Screening results as filed in PubChem BioAssay.
